# According to ChEMBL document CHEMBL1157539, “Thousands of chemical starting points for antimalarial lead identification” (Nature, 2010):
# Test system: HepG2
# Experiment: GSK_TCMDC: Percent inhibition of human HepG2 cell line. Test compounds present at 10uM.
# Type: functional
row,SMILES,Inhibition [%]
1,CC(C)(C)c1ccc(S(=O)(=O)Nc2ccccc2Cn2nc(N3CCNCC3)ccc2=O)cc1.O=C(O)C(F)(F)F,0
2,COc1ccc(NCCCNc2ccnc3ccccc23)cc1,34
3,CCOc1ccc2c(=NN=Cc3ccc(F)cc3)cc(C)[nH]c2c1,22
4,O=C(NCC1CCN(CC2CCCCC2)C1)c1cc(-c2cccc(Cl)c2)cs1.O=C(O)C(F)(F)F (centres undefined),51
5,O=C(/C=C/c1ccc(Cl)c(Cl)c1)NCCCCCN1CCN(C(=O)Nc2ccc(OC(F)F)cc2)CC1,20
6,COc1cc2nc(-c3ccccc3)nc(N3CCN(CC(=O)N4CCCC4)CC3)c2cc1OC,7
7,O=C(NCCN1CCCCC1)c1ccc(CNC(=O)c2ccc(O)c(-c3ccc(Cl)c(Cl)c3)c2)cc1,3
8,CNc1ccc(CNCc2ccc(-c3ccc(-c4nc5cc(C(F)(F)F)ccc5[nH]4)s3)cc2)cc1.O=C(O)C(F)(F)F,44
9,Clc1ccc(Nc2nc(Nc3ccc(Cl)c(Cl)c3)nc(Sc3nc4ccccc4[nH]3)n2)cc1Cl,10
10,O=C(O)C(F)(F)F.c1ccc(C2CCN(Cc3ccc(-c4c[nH]c5nc(NC6CCCC6)ncc45)cc3)CC2)cc1,39
11,O=c1c(Br)ccccc1Br,98
12,CCCN(CCC)CCCNc1ccc(C(=O)Nc2ccc(OCC)cc2)cc1[N+](=O)[O-],7
13,Cc1cc2nc(-c3ccc(/C=C/C(=O)NCCCc4ccccc4)cc3)[nH]c2cc1C,15
14,Cc1[nH]c(C)c(-c2ccc(CCc3ccc(F)cc3F)cc2)c(=O)c1Cl,5
15,Nc1ncc(-c2ccccc2)cc1-c1cccc2ncccc12.O=C(O)C(F)(F)F,82
16,CCN(CC)CCN(Cc1ccc(-c2ccc(C(F)(F)F)cc2)cc1)C(=O)Cn1c(CCc2cccc(C#N)c2)nc(=O)c2ccccc21.O=C(O)C(O)C(O)C(=O)O,36
17,Cc1cc(NCCC(=O)NCCOc2ccccc2)nc(Nc2ccccc2)n1.O=C(O)C(F)(F)F,26
18,CS(=O)(=O)O.FC(F)(F)COc1ccc2ccccc2c1CCNCCCCNCCc1c(OCC(F)(F)F)ccc2ccccc12,99
19,Cc1noc(C)c1-c1ccc2c(Nc3ccccc3C(C)(C)C)c(C(=O)NCc3cccc4ccccc34)cnc2c1.Cl,4
20,Cc1cc(NC(=O)Nc2ccc(C(C)C)cc2)c2ccccc2n1.Cl,7

row,SMILES,Inhibition [%]
1,COc1ccc2c(NCCc3ccccc3)cc(-c3ccccc3)nc2c1.Cl,13
2,FC(F)(F)c1ccc2[nH]c(-c3ccc(-c4ccc(CN5CCN(c6ccncc6)CC5)cc4)s3)nc2c1.O=C(O)C(F)(F)F,97
3,Cc1ccccc1-c1nc2c(CN3CCC(O)(c4ccccc4)CC3)c(O)ccc2[nH]1,27
4,CC(=O)Nc1cc(C(=O)Nc2cccc(-c3csc(-c4nc5ccccc5[nH]4)c3)c2)ccc1C,31
5,Cl.O=c1cc(NCCCNCc2scc(I)c2I)[nH]c2ccccc12,0
6,CCOc1c(OC)ccc2c1CCN(CCN1CCC(CNC(=O)c3ccc(-c4ccc(C(F)(F)F)cc4)cc3)CC1)C2,54
7,CC1CCCC(NC(=O)CCOc2ccccc2)C1 (centres undefined),0
8,O=C(COc1ccc(Cl)c(Cl)c1)NCCCCCN1CCCN(C(=O)Nc2cc(Cl)cc(Cl)c2)CC1.O=C(O)C(F)(F)F,44
9,Oc1ccc(-c2nc(-c3ccc4oc5ccc(-c6[nH]c(-c7ccc(O)cc7)nc6-c6ccccc6)cc5c4c3)c(-c3ccccc3)[nH]2)cc1,0
10,Cc1noc(-c2ccccc2)c1NC(=O)N1CCN(CCCCCCNC(=O)/C=C/c2ccc(Cl)c(Cl)c2)CC1,6
11,CCC/C=C/c1c(CNCCCNc2cc(=O)c3ccccc3[nH]2)sc(CC)c1Br.Cl,8
12,CCCCCCCCc1c(C)nc(C)c(C#N)c1O,0
13,COc1cc2nc(N3CCN(C(=O)c4cccc(I)c4)CC3)nc(N)c2cc1OC,11
14,COc1cc(F)c2ncc(Cl)c(C(O)CN3CCC(NC(=O)c4ccc5c(c4)NC(=O)CS5)CC3)c2c1.Cl (centres undefined),15
15,COc1ccc(-c2ccc(NC(=O)c3ccc(Cl)cc3)cc2)cc1CN1CCN(C)CC1.O=C(O)C(F)(F)F,36
16,Cc1nc2nc(N)nc(N)c2c(C)c1Cc1ccccc1.Cl,62
17,CC1CN(Cc2ccccc2)CCN1c1ccc(NC(=O)c2cccs2)cc1.O=C(O)C(F)(F)F (centres undefined),0
18,COc1cc(Cc2cnc(N)nc2N)cc(OC)c1OCCNC(=O)[C@@H](N)CCC(=O)O.Cl,0
19,Cc1cc(NCCCOc2ccc(Cl)cc2)nc(NCc2ccccc2)n1.Cl,45
